Test results: PubChem BioAssay AID1159580 (chemical genetic matrix, 2015)
Hit rate of the full screen: of about 5,500 compounds, about 2,000 (36%) were called active. Roughly 18% stayed inconclusive and do not appear here. The list shows a part of the results. Unmarked numbers belong to inactive results. Cut-off read from the data, not from the text of the source: active = normalized growth mostly below about 0.91 (no sharp cut-off); inconclusive = no clear call, values can overlap the other calls; inactive = mostly above about 0.92.

Assay: chemical genetic growth profiling, strain panel (AID 1159580);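 note: tested at 20 µM; growth read once vehicle control cultures reached saturation at 30 °C; 1 = growth at the plate median or of vehicle wells; lower values mean less growth of the strain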
Conditions: S. cerevisiae deletion strains, growth OD

COC(=O)[C@H](NC(=O)c1cc(-c2ccccc2)nc2ccccc12)c1ccccc1
normalized growth (locus YAL013W, strain DEP1, stronger effect = lower value): 1.02 | normalized growth (locus YAL040C, strain CLN3, stronger effect = lower value): 1.01 | normalized growth (locus YCL061C, strain MRC1 (second series), stronger effect = lower value): 0.998 | normalized growth (locus YDR363W, strain ESC2, stronger effect = lower value): 0.989 | normalized growth (locus YER002W, strain NOP16, stronger effect = lower value): 1.01 | normalized growth (locus YGR078C, strain PAC10, stronger effect = lower value): 0.984 | normalized growth (locus YJR075W, strain HOC1, stronger effect = lower value): 1 | normalized growth (locus YNL128W, strain TEP1, stronger effect = lower value): 0.996 | normalized growth (locus YNL153C, strain GIM3, stronger effect = lower value): 1 | normalized growth (locus YNL175C, strain NOP13, stronger effect = lower value): 1.01 | normalized growth (locus YNL197C, strain WHI3, stronger effect = lower value): 0.989 | normalized growth (locus YNL224C, strain SQS1, stronger effect = lower value): 1.02 | normalized growth (locus YNL322C, strain KRE1, stronger effect = lower value): 0.999 | normalized growth (locus YOR083W, strain WHI5 (second series), stronger effect = lower value): 1.06 | normalized growth (locus YPL055C, strain LGE1, stronger effect = lower value): 0.99 | normalized growth (locus YPL241C, strain CIN2, stronger effect = lower value): 0.999

NNC(=O)c1oc2nc(-c3ccccc3)cc(-c3ccccc3)c2c1N
normalized growth (locus YAR019C, strain CDC15, stronger effect = lower value): 0.972 | normalized growth (locus YBL105C, strain PKC1, stronger effect = lower value): 0.986 | normalized growth (locus YBR135W, strain CKS1, stronger effect = lower value): 0.984 | normalized growth (locus YBR136W, strain MEC1, stronger effect = lower value): 0.985 | normalized growth (locus YBR160W, strain CDC28, stronger effect = lower value): 0.987 | normalized growth (locus YDL017W, strain CDC7, stronger effect = lower value): 0.985 | normalized growth (locus YDL028C, strain MPS1, stronger effect = lower value): 0.983 | normalized growth (locus YDL101C, strain DUN1, stronger effect = lower value): 0.981 | normalized growth (locus YDL108W, strain KIN28, stronger effect = lower value): 0.978 | normalized growth (locus YDL132W, strain cdc53, stronger effect = lower value): 0.971 | normalized growth (locus YDL214C, strain PRR2, stronger effect = lower value): 0.921 | normalized growth (locus YDR052C, strain DBF4, stronger effect = lower value): 0.997 | normalized growth (locus YDR054C, strain cdc34, stronger effect = lower value): 0.962 | normalized growth (locus YDR226W, strain ADK1, stronger effect = lower value): 0.985 | normalized growth (locus YDR477W, strain SNF1, stronger effect = lower value): 0.934 | normalized growth (locus YER123W, strain YCK3, stronger effect = lower value): 0.913 | normalized growth (locus YER133W, strain GLC7, stronger effect = lower value): 0.93 | normalized growth (locus YFL009W, strain cdc4, stronger effect = lower value): 0.983 | normalized growth (locus YFL029C, strain CAK1, stronger effect = lower value): 0.965 | normalized growth (locus YFR003C, strain YPI1, stronger effect = lower value): 0.984 | normalized growth (locus YFR019W, strain FAB1, stronger effect = lower value): 0.924 | normalized growth (locus YFR028C, strain CDC14, stronger effect = lower value): 0.976 | normalized growth (locus YGR040W, strain KSS1, stronger effect = lower value): 0.93 | normalized growth (locus YGR052W, strain FMP48, stronger effect = lower value): 0.952 | normalized growth (locus YGR092W, strain DBF2, stronger effect = lower value): 0.943 | normalized growth (locus YHR030C, strain SLT2, stronger effect = lower value): 0.979 | normalized growth (locus YHR079C, strain IRE1, stronger effect = lower value): 1.01 | normalized growth (locus YHR082C, strain KSP1, stronger effect = lower value): 0.998 | normalized growth (locus YHR205W, strain SCH9, stronger effect = lower value): 0.914 | normalized growth (locus YIL147C, strain SLN1, stronger effect = lower value): 0.984 | normalized growth (locus YJL095W, strain BCK1, stronger effect = lower value): 0.891 | normalized growth (locus YJL128C, strain PBS2, stronger effect = lower value): 0.95 | normalized growth (locus YJL157C, strain FAR1, stronger effect = lower value): 0.924 | normalized growth (locus YJR016C, strain ILV3, stronger effect = lower value): 0.98 | normalized growth (locus YJR066W, strain TOR1 (second series), stronger effect = lower value): 0.887 | normalized growth (locus YJR066W, strain TOR1, stronger effect = lower value): 0.983 | normalized growth (locus YKL048C, strain ELM1, stronger effect = lower value): 0.956 | normalized growth (locus YKL067W, strain YNK1, stronger effect = lower value): 0.948 | normalized growth (locus YKL101W, strain HSL1, stronger effect = lower value): 0.937 | normalized growth (locus YKL193C, strain SDS22, stronger effect = lower value): 0.977 | normalized growth (locus YKL203C, strain TOR2, stronger effect = lower value): 0.989 | normalized growth (locus YLR113W, strain HOG1, stronger effect = lower value): 0.813 (active) | normalized growth (locus YLR133W, strain CKI1, stronger effect = lower value): 0.942 | normalized growth (locus YLR403W, strain SFP1, stronger effect = lower value): 0.924 | normalized growth (locus YML070W, strain DAK1, stronger effect = lower value): 0.899 | normalized growth (locus YMR001C, strain CDC5, stronger effect = lower value): 0.988 | normalized growth (locus YMR205C, strain PFK2 (second series), stronger effect = lower value): 0.953 | normalized growth (locus YMR277W, strain FCP1, stronger effect = lower value): 0.983 | normalized growth (locus YNL006W, strain LST8, stronger effect = lower value): 0.978 | normalized growth (locus YNL020C, strain ARK1, stronger effect = lower value): 0.935 | normalized growth (locus YNL161W, strain CBK1, stronger effect = lower value): 0.989 | normalized growth (locus YNL183C, strain NPR1, stronger effect = lower value): 0.946 | normalized growth (locus YNL207W, strain RIO2, stronger effect = lower value): 0.965 | normalized growth (locus YNL222W, strain SSU72, stronger effect = lower value): 0.981 | normalized growth (locus YNL307C, strain MCK1 (second series), stronger effect = lower value): 0.895 | normalized growth (locus YOL078W, strain AVO1, stronger effect = lower value): 0.954 | normalized growth (locus YOL136C, strain PFK27, stronger effect = lower value): 0.844 | normalized growth (locus YOR061W, strain CKA2, stronger effect = lower value): 0.958 | normalized growth (locus YOR119C, strain RIO1, stronger effect = lower value): 0.996 | normalized growth (locus YOR231W, strain MKK1, stronger effect = lower value): 0.884 | normalized growth (locus YOR329C, strain SCD5, stronger effect = lower value): 0.985 | normalized growth (locus YPL031C, strain PHO85, stronger effect = lower value): 0.907 | normalized growth (locus YPL153C, strain RAD53, stronger effect = lower value): 0.953 | normalized growth (locus YPL204W, strain HRR25, stronger effect = lower value): 0.907 | normalized growth (locus YPL209C, strain IPL1, stronger effect = lower value): 0.982 | normalized growth (locus YPL256C, strain CLN2, stronger effect = lower value): 0.939 | normalized growth (locus YPR025C, strain CCL1, stronger effect = lower value): 0.984 | normalized growth (locus YPR106W, strain ISR1, stronger effect = lower value): 0.977 | normalized growth (locus YPR111W, strain DBF20, stronger effect = lower value): 0.961 | normalized growth (strain NNK1, stronger effect = lower value): 0.97 | normalized growth (strain TSCII, stronger effect = lower value): 0.98
